JMJD2A Tudor: JMJD2A Tudor domain (human) inhibition | O75164 | AlphaScreen JMJD2A-Tudor / H3K4me3 peptide binding | Potency, µM (doses to about 114 µM), for the others: top-dose activity change, negative = inhibition, hits mostly inhibitors | 390,000 tested, 4.4% active | AID 504339; note: % is set by controls: 0 for no effect and ±100 for the full control effect; nearly all actives have a fitted effect of over 50% in size
G9a inh: G9a (human) methyltransferase inhibition | Q96KQ7 | G9a H3K9 monomethylation, AlphaScreen, 2 h | Potency, µM (series often up to 102 µM), for the others: top-dose activity, negative = inhibition, usual class: inhibitors | 350,000 tested, 8.8% active; note: % is set by controls: 0 for no effect and ±100 for the full control effect; nearly all actives have a fitted effect of over 75% in size
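Compounds were preincubated with 20 nM G9a for 15 min, after which biotinylated H3K9 peptide (500 nM) and SAM (20 uM) started a 2 h room-temperature reaction. Monomethylated product was quantified by antibody-based AlphaScreen chemiluminescence.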
HP1b chromo inh: inhibitors of HP1-beta chromodomain binding to methylated histone tails; P83916; AlphaScreen HP1-beta / biotin-H3K9me3 peptide binding; Potency, µM (highest dose often 114 µM), for the others: top-dose activity change, negative = inhibition, most hits filed as inhibitors; 390,000 tested, 0.56% active; AID 540317; note: nearly all actives have a fitted effect of over 70% in size
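HP1-beta protein (50 nM final) preincubated 30 min at room temperature with biotinylated H3(1-18)K9me3 peptide (50 nM) in PBS pH 7.4, 0.01% Tween-20, then compound added for 30 min. AlphaScreen streptavidin donor/nickel chelate acceptor beads (10 ug/mL final), 30 min dark, luminescence read.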
L3MBTL1 block: inhibitors of human L3MBTL1; Potency, µM (top dose mostly 57.1 µM), for the others: top-dose activity, negative = inhibition, usual class: inhibitors; AlphaScreen L3MBTL1–H3K9me1 peptide binding; Q9Y468; 230,000 tested, 0.66% active; note: % is set by controls: 0 for no effect and ±100 for the full control effect; nearly all actives have a fitted effect of over 60% in size
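Read-out is AlphaScreen signal from streptavidin donor and nickel chelate acceptor beads (10 ug/mL final each) bridging L3MBTL1 (50 nM) and biotinylated K9-monomethylated H3(1-15) peptide (75 nM), after 30 min compound exposure at room temperature.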
BAZ2B block: blocks human BAZ2B; Q9UIF8; AlphaScreen BAZ2B-H3K14Ac peptide displacement; Potency, µM (titrated, usually from 114 µM), for inactives: at the highest dose activity change, negative = inhibition, usual class: inhibitors; 360,000 tested, 4.4% active; note: % is set by controls: 0 for no effect and ±100 for the full control effect; nearly all actives have a fitted effect of over 60% in size
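In this displacement format the biotinylated H3(5-23) peptide acetylated at Lys14 serves as ligand at 50 nM, with BAZ2B at 50 nM in PBS pH 7.4 containing 0.01% Tween-20. Donor and acceptor beads are 10 ug/mL final.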
Active calls of the source: *; ? = inconclusive; . = no result shown; ! = not active in a repeat; [ ] = dose if it differs, or a comment. Sampled rows, rich in hits. Any-hit rate of the full collection: about 11%. Calls come from the whole dose curve; as a rule, active = well fitted inhibition curve with a large enough effect; inconclusive = small, poorly fitted or top-dose-only effect; inactive = no such curve, though single readings can be large or run the other way. Potency is the fitted concentration of half-maximal effect.

SMILES | JMJD2A Tudor | G9a inh | HP1b chromo inh | L3MBTL1 block | BAZ2B block
COCCn1c(NC(=S)NC(=O)C23CC4CC(CC(C4)C2)C3)cc(=O)[nH]c1=O | -5%[11.4 µM] | 7%[59 µM] | 24% | . | -14%
O=C(c1ccncc1)N(c1ccc2oc3c(c2c1)CCCC3)S(=O)(=O)c1cccc([N+](=O)[O-])c1 | ? | 3.5µM* | -23% | -7% | ?
Cc1cc(C(=O)CSc2nc3ccccc3c(=O)n2C)c(C)n1CC1CCCO1 (centres undefined) | . | ? | . | -3% | ?
COc1ccc(-c2c(C#N)c(SCC(=O)Nc3cccc(Cl)c3)nc(C)c2C(=O)Nc2ccccc2)cc1OC | -13% | -2%[59 µM] | 34% | . | 3%
CCCCN(C)CCCNC(=O)c1cccc(N2CCCC2=O)c1 | -2% | -4% | 33% | . | 4%
C=CCNC(=O)CC1C(=O)NCCN1Cc1ccc(-c2ccccc2)cc1 (centres undefined) | -25% | 56µM* | 46% | -2% | -26%
CCCc1cc(=O)oc2cc(OC(C)C(=O)NC3CC(C)(C)NC(C)(C)C3)ccc12 (centres undefined) | -13% | 7.1µM* | 36% | . | -2%
C/C=C/c1ccc(OCCCCOc2c(OC)cccc2OC)c(OC)c1 | 29% | 49%[59 µM] | 129% | 26% | 42%
COc1ccc2c(c1)C(=NNc1ccc(C(=O)O)cc1)c1cc(OC)ccc1-2 | 50µM* | ? | ? | . | 40µM*
COc1cccc(/C=N/n2c(COc3ccccc3)n[nH]c2=S)c1OC | 28µM* | 8.9µM* | -13% | . | -32%
COc1ccc(-n2c(=O)c3sc4ccccc4c3n(Cc3ccccc3C)c2=O)cc1OC | -3% | -2%[59 µM] | 34% | . | 0%
O=C(O)CCc1ccc(S(=O)(=O)Nc2cc(C(F)(F)F)ccc2N2CCCC2)cc1 | ? | 28µM* | 2% | ? | 79µM*
COc1ccccc1C1=Nn2c(COc3ccccc3)nnc2SC1 | . | 3.2µM* | . | -10% | ?
O=C(O)Cn1c2ccccc2c2n[nH]c(=S)nc21 | 20µM* | 2.2µM* | -20% | -13% | 50µM*
CN1CCN(CC(=O)N2c3ccccc3C(C)(c3ccccc3)CC2(C)C)CC1 (centres undefined) | -24% | 12%[12.7 µM] | 25% | 4% | 3%
CCOC(=O)c1c(NC(=O)Cn2cnc([N+](=O)[O-])n2)sc(C)c1C | -1% | 28µM* | -9% | . | -2%
O=C(N/N=C/c1ccccn1)c1cccc([N+](=O)[O-])c1 | -18%[11.4 µM] | ? | 26% | -25% | 45µM*
CCN(CC)CCCNC(=O)c1cnc(SC)nc1-c1ccccc1 | -11% | -16%[59 µM] | -2% | . | -1%
COc1ccc(OC)c(NC(=O)Cc2csc(NC(=O)Nc3ccccc3OC)n2)c1 | ? | 45µM* | -21% | -16% | 0%
CCn1c(=O)c2cc(C(=O)NC3CCC(C)CC3)sc2c2ccccc21 (centres undefined) | 3% | -1%[59 µM] | 36% | . | -19%
COc1ccc(OC)c(CCNC(=O)CCc2cn(C)c3ccccc23)c1 | ? | 71µM* | 10% | . | ?
CN(C)CCSc1nnc(-c2ccccc2)o1 | -1%[57.1 µM] | 40µM* | -6% | -3% | 11%
Cc1ccc(Cn2c(=O)n(CCCCC(=O)NCCc3ccc(Cl)cc3)c(=O)c3ccccc32)cc1 | -5% | -3%[59 µM] | 23% | . | -2%
NS(=O)(=O)c1ccc(CNC(=O)C2CCCN2C(=O)c2cccs2)cc1 (centres undefined) | -9% | . | 31% | -5% | .
COc1ccccc1N1CCN(CC(=O)Nc2nc(C)c(C(=O)N(C)C)s2)CC1 | -2% | 10% | 25% | -8% | 2%
SMILES | JMJD2A Tudor | G9a inh | HP1b chromo inh | L3MBTL1 block | BAZ2B block
CCN(CC(=O)NCc1ccc(Cl)cc1)C(=O)c1ccc(S(=O)(=O)N(C)C)cc1 | -15% | 5% | 46% | 2% | -10%
CN1C(=S)N(c2cccnc2)C(=O)/C1=C\c1ccc(N(C)C)cc1 | ? | ? | -29% | -18% | 11µM*
CC(=O)c1c(C)n(-c2ccc(Cl)cc2)c2ccc(O)cc12 | -8% | ? | -1% | . | 2%
CC(C)(C)NC(=O)C(=O)NNC(=O)c1ccccc1 | 8.9µM* | ? | 16% | 2% | ?
COc1ccc(NC(C)=O)cc1S(=O)(=O)Nc1ccccc1C(=O)NCCc1ccccc1 | -3% | 3% | 9% | . | -25%
COC(=O)[C@H](CC(C)C)NC(=O)Nc1ccccc1F | -4% | -3% | 43% | . | -19%
CSC1=NC(C)(C)C=C(/C=C/c2c(Cl)cccc2Cl)N1 | -14% | 40µM* | 37% | 18% | -30%
O=C1C(=O)N(CCCN2CCOCC2)C(c2ccc([N+](=O)[O-])cc2)/C1=C(/O)c1ccc2c(c1)OCO2 (centres undefined) | -14% | 50µM* | 30% | . | -21%
CCN(CC)c1ccc(/C=N/NC(=O)CNC(=O)C2COc3ccccc3O2)c(O)c1 (centres undefined) | 50µM* | 18µM* | -15% | . | -32%
CSc1nc2c(c(=O)[nH]c(=O)n2C)n1Cc1ccccc1 | -7% | -5% | 28% | 3% | 2%
CC1CCCCN1C(=O)COC(=O)c1ccc(=O)n(Cc2ccccc2)n1 (centres undefined) | -1% | 23%[2.33 µM] | 12% | -1% | -4%
COc1cc(/C=N/NC(=O)[C@H](Cc2c[nH]c3ccccc23)NC(=O)OCC(C)C)cc([N+](=O)[O-])c1O | ? | ? | -17% | -3% | 40µM*
COc1cc(OC)c(OC)cc1CNCc1ccco1 | 2.8µM* | 28µM* | ? | . | ?
O=C(O)c1cc2c(cc1NC(=O)c1c(F)cccc1F)OCCCO2 | -13% | ? | 10% | . | -13%
CC(C)c1ccc(NS(=O)(=O)c2ccc3[nH]cc(C(=O)N4CCCC4)c(=O)c3c2)cc1 | ? | ? | 7% | . | .
COc1cc(NC(=O)c2cc(-c3cccc(Cl)c3)on2)c(OC)cc1Cl | -3% | -9%[59 µM] | 13% | . | -7%
COc1cccc(C2SCC(=O)N2c2ccc(Cl)cc2)c1OC (centres undefined) | 5% | -5%[59 µM] | 45% | 1% | -7%
CC(=O)c1ccc(NC(=O)Cn2ncc3c(C)n(Cc4ccc(F)cc4)c(C)c3c2=O)cc1 | -26% | -4%[59 µM] | -2% | . | 2%
COc1ccc(Cl)cc1S(=O)(=O)NC(C)C(=O)NCc1ccc2c(c1)OCO2 (centres undefined) | 50µM* | 13% | 8% | . | 3%
NC(N)=NC(=O)c1nc(Cl)c(N2CCCCCC2)nc1N | ? | 50µM*! | -18% | -11% | ?
CC(=O)c1c(C)[nH]c(C(=O)OCC(=O)Nc2cccc(S(=O)(=O)N3CCCC3)c2)c1C | -22% | -1% | 7% | 1% | 56µM*
O=C(NCc1ccc(F)cc1)c1ccc(NC(=O)N2CC3CCCN3c3ccccc32)cc1 (centres undefined) | ? | 18%[59 µM] | -9% | . | 8%

Bioassay records as filed in PubChem BioAssay.
